# Shown is part of a subset that was picked to be rich in hits.
# AmpC inh detg – inhibitors of E. coli AmpC beta-lactamase with detergent; AID 485294; Potency, µM (titrated, usually from 114 µM), most hits filed as inhibitors; P00811; AmpC hydrolysis of nitrocefin, absorbance 480 nm, 0.01% Triton; 370,000 tested, 0.041% active; note: nearly all actives have a fitted effect of over 25% in size
# Target sequence (P00811 whole entry, looked up): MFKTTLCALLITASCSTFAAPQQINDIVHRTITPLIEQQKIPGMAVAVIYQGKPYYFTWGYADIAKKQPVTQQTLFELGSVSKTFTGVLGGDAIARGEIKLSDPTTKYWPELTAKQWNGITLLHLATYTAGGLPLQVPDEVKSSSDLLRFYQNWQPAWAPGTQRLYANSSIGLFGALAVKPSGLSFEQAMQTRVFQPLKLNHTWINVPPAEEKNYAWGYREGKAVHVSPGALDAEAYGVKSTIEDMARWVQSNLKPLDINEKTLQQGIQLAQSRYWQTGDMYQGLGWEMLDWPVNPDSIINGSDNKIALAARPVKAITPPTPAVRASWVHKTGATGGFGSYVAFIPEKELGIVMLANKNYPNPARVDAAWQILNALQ
#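 20 mM phosphate pH 7.0 + 0.01% (detergent screen) or 0.0001% Triton X-100; 5.3 nM AmpC reagent; cpd preinc 15 min RT; nitrocefin (800 uM stock) to start; A480 q20 s × 4 min; Activity was normalised to no-enzyme and no-compound control wells.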
# NS1 function inh – blocks influenza NS1 protein function; Potency, µM (highest dose often 46.1 µM); AID 2326; 270,000 tested, 0.4% active; calls by dose curve; note: actives are rising curves; nearly all actives have a fitted effect of over 50% in size
#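 Growth recovery, yeast-based: influenza A NS1 expressed in S. cerevisiae causes slow growth, and suppressors are detected by OD600. The parent strain without NS1 is used as positive control.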
# Shiga toxin inh – Shiga toxin inhibition. 290,000 tested, 9.2% active. Vero cells, Shiga toxin protein synthesis inhibition reporter. inhibition, % at 38.7 µM; in the data active = inhibition mostly above about 28%, no sharp cut-off; inactive = mostly below about 43%
# Cycloheximide cs – counter-screen for Shiga toxin inhibitors: cycloheximide protein synthesis inhibition. cell reporter, cycloheximide protein synthesis inhibition counterscreen. max response, %. 300,000 tested, 12% active; in the data active = max response mostly above about 13%, no sharp cut-off; inactive = mostly below about 14%; note: read at 38.3 µM for the half of the compounds with a filed dose
# AmpC inh no detg – blocks E. coli AmpC beta-lactamase in detergent-free assay | P00811 | AmpC nitrocefin hydrolysis, absorbance 480 nm, 0.0001% Triton | Potency, µM (titrated, usually from 57.1 µM), most hits filed as inhibitors | 330,000 tested, 0.52% active; note: nearly all actives have a fitted effect of over 20% in size
#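 AmpC (5.3 nM in the dispensed reagent) in 20 mM phosphate pH 7.0 with 0.01% (detergent screen) or 0.0001% Triton X-100 was preincubated with compounds for 15 min at room temperature. Nitrocefin was then added from an 800 uM solution, and hydrolysis was followed at 480 nm.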
# A number is an active result; – = inactive; ? = inconclusive; · = no result given; + = active, no number; [ ] = another dose, or the depositor's remark. Unless noted, calls come from the whole dose curve; as a rule, active = well fitted curve in the direction sought with a large enough effect; inconclusive = small, poorly fitted or top-dose-only effect, or another doubt; inactive = no such curve, though single readings can be large; an effect the other way counts as inactive or inconclusive.
SMILES,AmpC inh detg,NS1 function inh,Shiga toxin inh,Cycloheximide cs,AmpC inh no detg
COCCCNC(=O)c1ccc2c(c1)OCO2,–,–,+,23,–
Cc1ccc(C)c(N2CCN(Cc3nnc(-c4ccc5c(c4)OCO5)o3)CC2)c1,–,·,·,·,·
CCN(CC)c1ccc(/C=N/NC(=O)CN2CCCc3ccccc32)cc1,?,–,–,–,–
CC(C)c1ccc(NC(=O)c2csnn2)cc1,?,–,42,30,–
O=C(CSc1nnc(SCC(=O)c2ccco2)s1)c1ccco1,–,–,–,–,–
COc1ccc(S(=O)(=O)n2ccc(C(C)Oc3ccc(-c4ccccc4)c(F)c3)n2)cc1 (configuration not stated),–,–,–,–,0.4µM
CC(C)Oc1ccc(Nc2ncnc3ccccc23)cc1,–,–,–,45,–
N/C(=N\OC(=O)CCCc1ccccc1)c1ccccn1,–,–,54,35,–
Cc1cccc(CC(=O)NCC2CCCCC2)c1,–,–,93,31,–
Cc1ccccc1C(=O)Nc1nc(-c2nnn(-c3ccc(C(C)C)cc3)c2C)ns1,–,·,·,·,·
CC1CCCN(C(=O)c2cc3c(=O)n4ccccc4nc3s2)C1 (configuration not stated),–,–,78,34,–
O=C(N/N=C/c1cccc2ccccc12)c1cc2ccccc2o1,–,–,–,–,–
Cc1ccc2nc3sc(C(=O)NCCCN(C)c4ccccc4)cc3cc2c1,–,·,·,·,·
O=C(NC(=S)NCCC1=CCCCC1)c1cncc(Br)c1,–,–,+,18,?
COc1cccc(-c2nc(SCC(=O)NC3CCCC3)c(-c3ccc(F)cc3)[nH]2)c1,–,·,·,·,·
O=C(NCC1CCCN(C(=O)c2cscn2)C1)c1ccccc1Cl (configuration not stated),–,–,30.3,25.5,–
O=C1c2ccccc2C(Nc2ccc3nc(-c4cccnc4)[nH]c3c2)N1Cc1ccco1 (configuration not stated),–,–,–,–,–
CC(C)(C)c1ccc(/C=C/C(=O)NC2=NCCS2)cc1,–,–,+,54,–
COc1ccc(OC)c(CNC(=O)Cn2nc(C)c3nn(-c4ccc(Cl)cc4)c(C)c3c2=O)c1,–,·,·,·,·
O=C(Nc1ccccc1N1CCOCC1)C1CCCO1 (configuration not stated),·,·,·,·,–
COc1ccc(C)cc1NC(=O)C1CCN(S(=O)(=O)c2ccc3c(c2)NC(=O)CO3)CC1,–,–,–,–,–
CC1(C)CC(c2nc(-c3ccc(Cl)cc3)cs2)CCS1 (configuration not stated),–,–,–,–,–
CSc1ccccc1OCc1cc(C(=O)N[C@H]2CCCCNC2=O)no1,–,–,128,57,–
O=C(OC[C@@H]1O[C@@](O)(COC(=O)c2cccnc2)[C@H](OC(=O)c2cccnc2)[C@H]1OC(=O)c1cccnc1)c1cccnc1,·,·,–,–,·
Nc1ncnc2c1nc(Br)n2[C@@H]1O[C@H]2COP(=O)(O)O[C@@H]2[C@@H]1O,·,·,–,–,·
SMILES,AmpC inh detg,NS1 function inh,Shiga toxin inh,Cycloheximide cs,AmpC inh no detg
COc1cccc(CN2CCN(Cc3cccc4c3OCO4)CC2CCO)c1 (configuration not stated),–,–,–,19.5,–
CCCCn1c(CNC(=O)CCC)nc2ccccc21,–,–,–,–,7.1µM
COc1ccc(C(=O)O)cc1S(=O)(=O)N1CCSCC1,–,–,–,–,–
Cc1cccc(CC(=O)Nc2ccc(C(=O)N3CCCCC3)cc2)c1,–,–,–,14.5,–
Cc1ccc(CNC(=O)Cc2c(C)c3cc4c(C)coc4cc3oc2=O)cc1,–,·,·,·,·
O=C(COC(=O)c1cccc(F)c1)Nc1ccc2c(c1)OCCO2,?,·,·,·,–
COc1ccc(C)cc1NC(=O)C(=O)NNC(=O)COc1ccc(Cl)cc1,–,·,–,–,–
CCCN(CC1CCCO1)C(=O)CCc1nnc(-c2cc(C)on2)o1 (configuration not stated),–,–,51,16,–
O=C(Nc1nnc(Cc2c[nH]c3ccccc23)s1)c1ccc(Cl)cc1Cl,?,–,35,17,–
N#C/C(=N\Nc1ccc(S(=O)(=O)N2CCOCC2)cc1)C(N)=S,–,–,–,–,–
O=C(COC(=O)C1CC(=O)N(c2ccc3c(c2)OCCO3)C1)NC1CCCc2ccccc21 (configuration not stated),–,–,44.8,19.6,–
COc1ccc(C(=O)Nc2nc3c(s2)CCCC3)cc1Cl,–,·,·,·,·
c1ccc(OCc2ccc(CCCN3CCOCC3)cc2)cc1,–,–,28,26,–
CCC(O)(CC)C(=O)N(Nc1ccc(C)cc1)c1ccc(C)cc1,–,–,–,–,–
c1ccc(-c2csc3ncnc(N4CCOCC4)c23)cc1,–,–,–,–,–
OC1CCCCC1,–,·,·,·,–
Cc1nc(-c2ccccc2)sc1C(=O)Nc1ccc(S(N)(=O)=O)cc1,–,–,–,–,–
O=C(NCc1ccco1)C1(S(=O)(=O)c2ccccc2)CC=CC1,–,–,–,–,–
O=C(Nc1nccs1)c1ccc(N2C(=O)C3CCCCC3C2=O)cc1 (configuration not stated),–,–,70,37,–
CCCC(=O)n1nc(-c2ccc(C)cc2)nc1NCc1ccco1,–,–,76,32,–
O=C(NC1CCOC1)c1cc(COc2cccc(C(F)(F)F)c2)on1 (configuration not stated),–,–,66,41,–
O=C1CC(=O)Nc2cc(S(=O)(=O)Nc3ccc(Cl)c(C(F)(F)F)c3)ccc2N1,–,–,–,–,–
O=C(O)c1cc(N/N=C/c2ccncc2)ccc1Cl,–,–,59.5,21.4,–
CCc1nc2ccc(C(=O)NCCCN3CCN(c4ccccc4F)CC3)cc2nc1CC,–,–,–,–,–
O=C(NCCc1ccc(Cl)cc1)Nc1ccc(Cl)cc1,–,–,43,–,?
SMILES,AmpC inh detg,NS1 function inh,Shiga toxin inh,Cycloheximide cs,AmpC inh no detg
COc1ccc(-n2nc3ccc(N)cc3n2)cc1Cl,–,–,·,28,–
O=C1C[C@H]2OCC=C3CN4CC[C@@]5(C(=O)O)[C@H](N1)C2[C@H]3C[C@H]45 (some centres not stated),·,–,·,·,·
Cc1cccc(NC(=O)c2cc(-c3ccc(C)c(C)c3O)n[nH]2)c1,–,–,92,49,–
CC(C)C(=O)Nc1ccc(Nc2ccccc2)cc1,–,–,–,17.3,–
CCCC[n+]1c2ccccc2cc2ccccc21,32µM,–,–,–,–
C=C(C)c1cccc(C(C)(C)NC(=O)NNC(=O)c2ccccc2O)c1,–,–,–,–,–
NC(=O)c1ccccc1NC(=O)/C=C/C(=O)O,–,–,53,35,–
O=C(CSc1nnc(COc2ccc(F)cc2)o1)N1c2ccccc2CCc2ccccc21,–,?,–,–,–
COc1ccc(C(=O)O/N=C(/c2cccs2)C(C)(C)C)cc1,–,–,–,–,–
CCCNC(=O)COCc1cc(-c2ccc(F)cc2)on1,–,·,·,·,·
CCc1ccc2[nH]c(=O)c(CN(CC3CCCO3)C(=S)NCc3ccco3)cc2c1 (configuration not stated),–,–,–,22,–
Cc1ccc(-c2cc(C(=O)Nc3cc(C)ccc3O)no2)cc1,–,–,–,–,–

# Bioassay records from PubChem BioAssay.
